The campaign covered roughly 37,000 compounds. About 2,800 (7.6%) were called active. Another 1% or so got no clear call; they are omitted. The sample holds actives, similar compounds and a random draw of the others, so the mix is not that of the screen. Values without a mark were called inactive. Rule as the data show it: active = inhibition above about 80%; inconclusive = no clear call, values can overlap the other calls; inactive = below that.
Assay: NOMO-1 AML cell viability reduction, primary screen, STK33 inhibitor project, CellTiter-Glo luminescence (AID 2330)
Details: NOMO-1 AML viability, 72 h, stronger effect = higher value, concentration not given here

Structure (SMILES)	inhibition
C[C@H](CO)N1C[C@H](C)[C@H](CN(C)Cc2ccncc2)Oc2ccc(NC(=O)Cc3cn(C)c4ccccc34)cc2CC1=O	6.89%
C[C@@H]1CN([C@@H](C)CO)C(=O)c2cccc(NC(=O)c3nc4ccccc4s3)c2O[C@@H]1CN(C)Cc1ccc(Cl)c(Cl)c1	87.1% (active)
Cc1nnc(SCC(=O)N2CCc3ccccc32)n1-c1ccccc1	10%
C[C@@H]1CN([C@H](C)CO)C(=O)c2cccc(NS(=O)(=O)c3ccc(F)cc3)c2O[C@@H]1CN(C)C(=O)Nc1ccc(C(F)(F)F)cc1	101% (active)
C[C@@H]1CN([C@H](C)CO)C(=O)c2cc(NC(=O)Nc3ccc4c(c3)OCO4)ccc2O[C@H]1CN(C)Cc1ccc(-c2ccccc2)cc1	113% (active)
C[C@@H]1CN([C@H](C)CO)C(=O)Cc2cc(NS(C)(=O)=O)ccc2O[C@@H]1CN(C)C(=O)Nc1ccc2c(c1)OCO2	-3.88%
C[C@H](CO)N1C[C@H](C)[C@H](CN(C)C(=O)NC2CCCCC2)Oc2ccc(NC(=O)c3ccncc3)cc2CC1=O	-3.17%
COc1ccc(OC)c(NC(=O)CSc2nc(-c3ccccc3)cc(=O)[nH]2)c1	5.5%
C[C@@H]1CN([C@H](C)CO)C(=O)c2cccc(NS(=O)(=O)c3ccc(Cl)cc3)c2O[C@@H]1CN(C)Cc1ccc(Oc2ccccc2)cc1	49.7%
COc1ccc(-c2nnc(SCC(=O)O)n2-c2ccccc2)cc1OC	-16.5%
COC(=O)c1ccccc1NC(=O)CSc1n[nH]c(-c2ccncc2)n1	19.3%
C[C@@H]1CN([C@H](C)CO)C(=O)c2cccc(NC(=O)Nc3cccc4ccccc34)c2O[C@@H]1CN(C)C(=O)Nc1ccc(F)cc1	97% (active)
CNC[C@H]1Oc2ccc(NS(=O)(=O)c3ccc(F)cc3)cc2CC(=O)N([C@H](C)CO)C[C@H]1C	-15.6%
O=C(CN(C1CCCCC1)S(=O)(=O)c1ccc(Cl)cc1)Nc1ccccc1C(F)(F)F	25.5%
O=c1cc(CSc2nnnn2-c2ccccc2)[nH]c(=S)[nH]1	33.9%
COc1ccc(NC(=O)N(C)C[C@@H]2Oc3c(NS(C)(=O)=O)cccc3C(=O)N([C@H](C)CO)C[C@H]2C)cc1	12.7%
C[C@@H]1CN([C@@H](C)CO)C(=O)c2cc(NS(=O)(=O)c3cccs3)ccc2O[C@@H]1CN(C)S(=O)(=O)c1ccc(F)cc1	7.75%
COC(=O)c1c(-c2cccnc2)csc1NC(=O)c1cc(-c2ccc(C)o2)nc2ccccc12	86.9% (active)
COc1ccc(CN(C)C[C@H]2Oc3c(NC(=O)Nc4ccccc4)cccc3C(=O)N([C@@H](C)CO)C[C@@H]2C)cc1	56.6%
Cc1ccc(S(=O)(=O)Nc2cccc3c2O[C@H](CN(C)C(=O)Nc2ccc(C(F)(F)F)cc2)[C@@H](C)CN([C@@H](C)CO)C3=O)cc1	-0.901%
Cn1nc(CC(=O)Nc2ccc3c(c2)oc2ccccc23)c2ccccc2c1=O	37.5%
Oc1cc(O)c2c(c1)OC(c1ccc(O)c(O)c1)C(O)C2 (stereo unspecified)	6.96%
COC(=O)C1=CO[C@@H](O[C@@H]2O[C@H](CO)[C@@H](O)[C@H](O)[C@H]2O)[C@@H]2[C@@](C)(O)[C@@H](OC(=O)/C=C/c3ccc(OC)c(OC)c3)C[C@]12O	11.5%

Structure (SMILES)	inhibition
O=C1c2ccccc2S(=O)c2ccccc2S(=O)(=O)N1Cc1ccccc1 (stereo unspecified)	117% (active)
CC1(C)Cc2c(sc3ncn4nc(COc5ccc(Cl)cc5)nc4c23)C(C)(C)N1	142% (active)
C[C@@H]1CN([C@H](C)CO)C(=O)c2cccc(NS(=O)(=O)c3cn(C)cn3)c2O[C@H]1CN(C)Cc1ccc(C(=O)O)cc1	-16.7%
C[C@@H]1CN([C@@H](C)CO)C(=O)c2cc(NS(=O)(=O)c3ccc(Cl)cc3)ccc2O[C@H]1CN(C)C(=O)Nc1ccc(C(F)(F)F)cc1	7.09%
C[C@H](CO)N1C[C@H](C)[C@@H](CN(C)Cc2ccc3c(c2)OCO3)Oc2c(cccc2N(C)C)C1=O	21.9%
Cc1noc(C)c1NC(=O)N(C)C[C@@H]1Oc2ccc(NS(C)(=O)=O)cc2C(=O)N([C@@H](C)CO)C[C@@H]1C	-15.6%
C[C@@H]1CN([C@H](C)CO)C(=O)c2cc(NC(=O)Nc3ccccc3)ccc2O[C@@H]1CN(C)Cc1ccc(Cl)c(Cl)c1	88.9% (active)
C[C@H]1CN([C@@H](C)CO)C(=O)c2cc(NC(=O)Nc3ccccc3)ccc2O[C@@H]1CN(C)C(=O)Nc1ccccc1	6.27%
Cc1noc(C)c1NC(=O)Nc1cccc2c1O[C@@H](CN(C)Cc1ccc3c(c1)OCO3)[C@@H](C)CN([C@@H](C)CO)C2=O	13.5%
C[C@H]1CN([C@@H](C)CO)C(=O)Cc2cc(NC(=O)Nc3ccc(F)cc3)ccc2O[C@H]1CN(C)S(=O)(=O)c1ccccc1	108% (active)
C[C@H](CO)N1C[C@H](C)[C@H](CN(C)C(=O)Nc2ccc(C(F)(F)F)cc2)Oc2ccc(NS(C)(=O)=O)cc2CC1=O	-2.28%
COC(=O)c1cc(OC)c(OC)cc1NC(=O)COc1ccc(Cl)cc1	15.1%
C[C@@H]1CCCCO[C@H](CN(C)S(=O)(=O)c2cccs2)[C@@H](C)CN([C@H](C)CO)C(=O)c2cc(NC(=O)Nc3ccccc3)ccc2O1	11.8%
C[C@@H]1CN([C@@H](C)CO)C(=O)c2cc(NC(=O)Nc3cccc4ccccc34)ccc2O[C@H]1CN(C)Cc1ccc(Oc2ccccc2)cc1	115% (active)
Cc1noc(C)c1NC(=O)Nc1ccc2c(c1)C(=O)N([C@@H](C)CO)C[C@H](C)[C@H](CN(C)S(=O)(=O)c1ccc(Cl)cc1)O2	-6.69%
Cc1ccc(S(=O)(=O)N(C)C[C@@H]2Oc3c(NS(=O)(=O)c4ccc(F)cc4)cccc3C(=O)N([C@@H](C)CO)C[C@H]2C)cc1	-7.97%
CCn1c2ccccc2c2nnc(SCC(=O)O)nc21	11.8%
Cc1ccc(S(=O)(=O)N(C)C[C@@H]2Oc3ccc(NC(=O)Nc4ccc5c(c4)OCO5)cc3C(=O)N([C@@H](C)CO)C[C@@H]2C)cc1	45.7%
Cc1noc(C)c1NC(=O)Nc1ccc2c(c1)CC(=O)N([C@@H](C)CO)C[C@H](C)[C@@H](CN(C)CC1CCCCC1)O2	46.5%
CC(C)NC(=O)Nc1ccc2c(c1)CC(=O)N([C@H](C)CO)C[C@@H](C)[C@@H](CN(C)Cc1ccc(C(=O)Nc3ccccc3N)cc1)O2	60.7%
C[C@H]1CN([C@@H](C)CO)C(=O)Cc2cc(NC(=O)Nc3ccc4c(c3)OCO4)ccc2O[C@H]1CN(C)CC1CC1	11.8%
C[C@H](CO)N1C[C@H](C)[C@@H](CN(C)Cc2ccc(C(F)(F)F)cc2)Oc2c(NC(=O)NC3CCCCC3)cccc2C1=O	83.9% (active)
COCc1nc2c([nH]1)C(c1ccccc1COc1ccc(Cl)cc1)C(C#N)=C(N)O2 (stereo unspecified)	111% (active)
